From PubChem BioAssay (EPA / NIEHS)
The source made the active and inactive calls. How the source made its calls: active means hit-call score of the fitted dose curve at least 0.9, where 1 is the maximum; inactive means score below 0.9.

What was measured:
[1] = biological target: Bile acid receptor (Homo sapiens) (UniProt Q96RI1); test: ATG_IR1_CIS: Attagene CIS-FACTORIAL HepG2 Assay for human Nuclear Receptor Subfamily 1 Group H Member 4 (NR1H4), IR1 submotif (AID 2282946); details: IR1 reporter transcription, actives raise or lower the signal
Sequence of Bile acid receptor (Homo sapiens) (Q96RI1 whole entry, looked up, the tested form may be a part): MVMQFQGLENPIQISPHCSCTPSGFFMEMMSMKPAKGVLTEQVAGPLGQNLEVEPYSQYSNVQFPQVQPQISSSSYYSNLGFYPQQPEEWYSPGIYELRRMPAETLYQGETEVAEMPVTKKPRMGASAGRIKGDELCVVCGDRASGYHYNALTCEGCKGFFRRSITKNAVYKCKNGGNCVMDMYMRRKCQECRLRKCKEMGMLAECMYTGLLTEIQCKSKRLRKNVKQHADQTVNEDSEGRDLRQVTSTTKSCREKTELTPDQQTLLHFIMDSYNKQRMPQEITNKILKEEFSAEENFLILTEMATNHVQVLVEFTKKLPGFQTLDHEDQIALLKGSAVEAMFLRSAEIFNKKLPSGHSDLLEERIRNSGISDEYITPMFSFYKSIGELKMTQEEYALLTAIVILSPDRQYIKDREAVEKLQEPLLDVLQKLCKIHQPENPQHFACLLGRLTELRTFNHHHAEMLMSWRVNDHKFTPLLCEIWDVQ
Summary of the method: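 Cells (human HepG2) carry transiently transfected cis-promoter reporter transcription units. Compounds are incubated 24 h, total RNA is reverse-transcribed and amplified, and labelled fragments are resolved by capillary electrophoresis. Curves use DMSO as baseline.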

[2] = ATG_GRE_CIS: Attagene CIS-FACTORIAL HepG2 Assay for human Glucocorticoid Response Elements (GRE) (AID 2282947); details: HepG2 GRE cis-reporter, Attagene multiplex mRNA; actives raise or lower the signal
Summary of the method: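 Transient MRTU transfection of human HepG2 liver cells; cis-regulated reporters report endogenous factors. 24 h dosing → RNA isolation → RT-PCR → 6-FAM primer extension → HpaI cut → CE fragment analysis. Bidirectional fit, DMSO negative control.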

[3] = ATG_ISRE_CIS: Attagene CIS-FACTORIAL HepG2 Assay for human Interferon Regulatory Factor 1 (IRF1) binding to an Interferon-Stimulated Response Element (ISRE) (AID 2282948); details: HepG2 ISRE cis-reporter (Attagene), mRNA transcription readout; actives raise or lower the signal
Summary of the method: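 Cell-based cis-reporter assay; HepG2; 24 h exposure; reporter mRNA by RT-PCR plus capillary electrophoresis fluorescence; activity in either direction scored relative to DMSO.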

[4] = ATG_M_32_CIS: Attagene CIS-FACTORIAL HepG2 Assay for M32 Transcription Factor (Internal Marker) (AID 2282949); details: HepG2 Attagene cis-factorial M32 reporter, mRNA; actives raise or lower the signal;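 further: background control marker of the multiplexed CIS panel rather than a real target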
Summary of the method: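 Fluorescent capillary electrophoresis peaks of HpaI-digested, FAM-labelled RT-PCR reporter products give the signal. Source: transiently transfected human liver HepG2 cells, 24 h after chemical dosing; bidirectional fitting against DMSO.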

[5] = ATG_M_06_CIS: Attagene CIS-FACTORIAL HepG2 Assay for M06 Transcription Factor (Internal Marker) (AID 2282950); details: HepG2 Attagene CIS-FACTORIAL M06 internal marker reporter; actives raise or lower the signal
Summary of the method: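 Internal background marker within multiplexed cis-reporter HepG2 system. Cells transiently transfected, dosed 24 h; reporter mRNA measured by RT-PCR, HpaI digestion and capillary electrophoresis. Bidirectional fit relative to DMSO.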

[6] = biological target: Hypoxia-inducible factor 1-alpha (Homo sapiens) (UniProt Q16665); test: ATG_HIF1a_CIS: Attagene CIS-FACTORIAL HepG2 Assay for human Hypoxia Inducible Factor 1 (HIF1A) (AID 2282951); details: HepG2 Attagene cis-factorial HIF1a reporter transcription; actives raise or lower the signal
Sequence of Hypoxia-inducible factor 1-alpha (Homo sapiens) (Q16665 whole entry, looked up): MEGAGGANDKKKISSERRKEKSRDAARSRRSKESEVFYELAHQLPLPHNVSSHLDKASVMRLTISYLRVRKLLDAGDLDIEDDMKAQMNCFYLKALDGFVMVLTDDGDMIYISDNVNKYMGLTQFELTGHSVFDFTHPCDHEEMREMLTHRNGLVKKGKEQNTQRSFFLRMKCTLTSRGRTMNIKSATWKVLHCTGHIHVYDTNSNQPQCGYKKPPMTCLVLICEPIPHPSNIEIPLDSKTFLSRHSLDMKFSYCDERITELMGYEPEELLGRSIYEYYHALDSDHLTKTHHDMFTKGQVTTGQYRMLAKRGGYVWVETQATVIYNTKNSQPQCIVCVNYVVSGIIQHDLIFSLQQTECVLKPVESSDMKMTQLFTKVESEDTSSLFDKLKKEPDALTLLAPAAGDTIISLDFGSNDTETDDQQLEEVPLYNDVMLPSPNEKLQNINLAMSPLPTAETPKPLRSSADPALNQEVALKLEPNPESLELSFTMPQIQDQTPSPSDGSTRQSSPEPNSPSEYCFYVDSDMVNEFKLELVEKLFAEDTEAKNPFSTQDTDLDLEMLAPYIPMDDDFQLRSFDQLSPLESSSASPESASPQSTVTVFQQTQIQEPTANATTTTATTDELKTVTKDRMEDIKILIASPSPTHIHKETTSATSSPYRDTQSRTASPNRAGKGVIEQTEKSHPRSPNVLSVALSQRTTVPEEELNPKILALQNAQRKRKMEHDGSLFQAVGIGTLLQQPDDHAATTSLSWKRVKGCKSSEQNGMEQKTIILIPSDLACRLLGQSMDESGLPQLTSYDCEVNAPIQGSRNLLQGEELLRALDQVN
Summary of the method: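 Endogenous-TF cis reporter readout, human HepG2 cells, 24 h incubation; mRNA detected via RT-PCR and capillary electrophoresis fluorescence; DMSO-normalised bidirectional fitting.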

[7] = biological target: Hepatocyte nuclear factor 6 (Homo sapiens) (UniProt Q9UBC0); test: ATG_HNF6_CIS: Attagene CIS-FACTORIAL HepG2 Assay for human Hepatocyte Nuclear Factor 6 (HNF6) (AID 2282952); details: HepG2 Attagene cis-factorial HNF6 reporter transcription; actives raise or lower the signal
Sequence of Hepatocyte nuclear factor 6 (Homo sapiens) (Q9UBC0 whole entry, looked up): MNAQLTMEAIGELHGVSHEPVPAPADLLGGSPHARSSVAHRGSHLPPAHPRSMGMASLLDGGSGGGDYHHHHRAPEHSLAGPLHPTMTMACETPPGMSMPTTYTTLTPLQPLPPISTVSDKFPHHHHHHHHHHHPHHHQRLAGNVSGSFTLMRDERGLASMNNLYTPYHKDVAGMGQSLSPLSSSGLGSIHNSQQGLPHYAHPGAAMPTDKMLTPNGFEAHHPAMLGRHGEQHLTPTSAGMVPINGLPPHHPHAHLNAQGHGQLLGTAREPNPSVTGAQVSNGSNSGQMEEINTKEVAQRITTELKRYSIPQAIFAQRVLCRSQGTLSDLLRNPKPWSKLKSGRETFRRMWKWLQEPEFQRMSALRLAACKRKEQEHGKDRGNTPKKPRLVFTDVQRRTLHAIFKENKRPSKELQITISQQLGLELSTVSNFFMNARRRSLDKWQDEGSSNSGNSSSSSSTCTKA
Summary of the method: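 Cells are HepG2 carrying transiently transfected cis-promoter reporter units. Treatment lasts 24 h, after which reporter transcripts are reverse-transcribed, amplified, FAM-labelled and sized by capillary electrophoresis. DMSO serves as baseline.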

[8] = biological target: Heat shock factor protein 1 (Homo sapiens) (UniProt Q00613); test: ATG_HSE_CIS: Attagene CIS-FACTORIAL HepG2 Assay for human Heat Shock Transcription Factor 1 (HSE) (AID 2282953); details: HepG2 HSE cis-reporter, Attagene RNA transcription; actives raise or lower the signal
Sequence of Heat shock factor protein 1 (Homo sapiens) (Q00613 whole entry, looked up): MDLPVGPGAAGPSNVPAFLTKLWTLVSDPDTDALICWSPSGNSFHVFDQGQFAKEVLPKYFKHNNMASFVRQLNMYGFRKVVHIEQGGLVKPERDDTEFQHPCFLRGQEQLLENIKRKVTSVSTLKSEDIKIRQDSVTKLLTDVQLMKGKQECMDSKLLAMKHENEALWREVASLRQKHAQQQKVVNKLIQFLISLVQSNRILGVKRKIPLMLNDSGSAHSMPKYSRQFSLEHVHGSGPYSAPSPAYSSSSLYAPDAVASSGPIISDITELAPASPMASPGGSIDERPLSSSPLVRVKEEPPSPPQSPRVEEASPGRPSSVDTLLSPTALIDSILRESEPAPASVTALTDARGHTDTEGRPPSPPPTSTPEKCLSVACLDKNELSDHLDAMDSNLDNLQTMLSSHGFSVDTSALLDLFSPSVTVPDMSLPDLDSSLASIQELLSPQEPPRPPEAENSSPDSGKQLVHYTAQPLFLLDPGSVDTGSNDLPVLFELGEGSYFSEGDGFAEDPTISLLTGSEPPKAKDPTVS
Summary of the method: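 HepG2 cells transfected with cis-promoter reporter units sensing endogenous transcription factor activity; reporter mRNA quantified 24 h post-dose by RT-PCR and capillary electrophoresis of 6-FAM-labelled products. Bidirectional fitting against DMSO.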

[9] = ATG_MRE_CIS: Attagene CIS-FACTORIAL HepG2 Assay for human Metal Responsive Element (MRE) (AID 2282954); details: HepG2 MRE cis-reporter transcription, Attagene multiplex; actives raise or lower the signal
Summary of the method: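 Transient MRTU transfection of HepG2 (FuGene 6); 24 h dosing; total RNA → oligo(dT) RT, PCR, 6-FAM primer extension, HpaI cut, CE. Bidirectional fit vs DMSO.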

[10] = ATG_PBREM_CIS: Attagene CIS-FACTORIAL HepG2 Assay for human Phenobarbital-responsive Enhancer Module (PBREM) (AID 2282955); details: HepG2 PBREM cis-reporter, Attagene multiplexed transcription; actives raise or lower the signal
Summary of the method: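 Readout: reporter mRNA, fluorescent RT-PCR fragments separated by capillary electrophoresis. System: HepG2 transiently transfected with cis-regulated reporter units. Exposure: 24 h. Analysis: bidirectional, DMSO baseline.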

| SMILES | outcome [1] | outcome [2] | outcome [3] | outcome [4] | outcome [5] | outcome [6] | outcome [7] | outcome [8] | outcome [9] | AC50 [3] | AC50 [9] | outcome [10] | AC50 [6] | AC50 [7] | AC50 [8] |
| --- | --- | --- | --- | --- | --- | --- | --- | --- | --- | --- | --- | --- | --- | --- | --- |
| Cc1ccc(N)c(S(=O)(=O)O)c1 | inactive | inactive | inactive | inactive | inactive | inactive | inactive | inactive | inactive | – | – | – | – | – | – |
| O=[N+]([O-])c1ccc(O)cc1C(F)(F)F | inactive | inactive | – | inactive | inactive | inactive | inactive | inactive | – | 48 µM (active) | 61.1 µM (active) | inactive | – | – | – |
| Cc1c(C2(c3cc(Br)c(O)c(Br)c3C)OS(=O)(=O)c3ccccc32)cc(Br)c(O)c1Br | inactive | inactive | inactive | inactive | inactive | inactive | inactive | inactive | inactive | – | – | inactive | – | – | – |
| Nc1ccccc1[N+](=O)[O-] | inactive | inactive | inactive | inactive | inactive | inactive | inactive | inactive | inactive | – | – | – | – | – | – |
| CCOC(=O)[C@@H](C)Oc1ccc(Oc2nc3ccc(Cl)cc3o2)cc1 | inactive | inactive | inactive | inactive | inactive | inactive | inactive | inactive | inactive | – | – | inactive | – | – | – |
| CCOC(=O)CC(C)O (stereo unspecified) | inactive | inactive | inactive | inactive | inactive | inactive | inactive | inactive | inactive | – | – | inactive | – | – | – |
| C=CC(=O)OCCCC | inactive | inactive | inactive | inactive | inactive | inactive | inactive | inactive | inactive | – | – | inactive | – | – | – |
| O=C(CC(=O)c1ccccc1)c1ccccc1 | inactive | inactive | – | inactive | inactive | – | – | – | – | 95.9 µM (active) | – | – | 33.5 µM (active) | 145 µM (active) | 145 µM (active) |
| CC=Cc1ccc(OC)c(OC)c1 | inactive | inactive | inactive | inactive | inactive | inactive | inactive | inactive | inactive | – | – | – | – | – | – |
| CCCCC1CCC(O)CC1 (stereo unspecified) | inactive | inactive | inactive | inactive | inactive | inactive | inactive | inactive | inactive | – | – | inactive | – | – | – |
| Clc1cc(Cl)c(-c2c(Cl)c(Cl)cc(Cl)c2Cl)cc1Cl | inactive | inactive | inactive | inactive | inactive | inactive | inactive | inactive | – | – | – | – | – | – | – |
| CN(C)CCOc1ccc(/C(=C(/CCCl)c2ccccc2)c2ccccc2)cc1 | inactive | inactive | inactive | inactive | inactive | inactive | inactive | inactive | inactive | – | – | inactive | – | – | – |
| CC(=O)O[C@H]1C[C@@H]2CC[C@@]1(C)C2(C)C | inactive | inactive | inactive | inactive | inactive | inactive | inactive | inactive | inactive | – | – | inactive | – | – | – |
| O=C(Nc1ccc2c(c1)Cc1ccccc1-2)C(F)(F)F | inactive | inactive | inactive | inactive | inactive | – | inactive | inactive | inactive | – | – | inactive | 22.6 µM (active) | – | – |
| CCN(CCC#N)c1ccc(N=Nc2ccc([N+](=O)[O-])cc2)cc1 | inactive | inactive | inactive | inactive | inactive | inactive | inactive | inactive | inactive | – | – | inactive | – | – | – |
| COC(=O)c1ccc(OC)cc1 | inactive | inactive | inactive | inactive | inactive | inactive | inactive | inactive | inactive | – | – | inactive | – | – | – |
| C=CC(C)(O)CCC=C(C)C (stereo unspecified) | inactive | inactive | inactive | inactive | inactive | inactive | inactive | inactive | inactive | – | – | inactive | – | – | – |
| CCCCCCCCCCCCCC(=O)OCC(O)CO (stereo unspecified) | inactive | inactive | inactive | inactive | inactive | inactive | inactive | inactive | inactive | – | – | inactive | – | – | – |
| COc1ccc(N)c([N+](=O)[O-])c1 | inactive | inactive | inactive | inactive | inactive | inactive | inactive | inactive | inactive | – | – | inactive | – | – | – |
| CCCCCCCCCCCCCCN(CCO)CCO | inactive | inactive | inactive | inactive | inactive | inactive | inactive | inactive | inactive | – | – | inactive | – | – | – |
| CC1(C)C2=CCCC(C)(C)[C@]23CC[C@H]1C3 | inactive | inactive | inactive | inactive | inactive | inactive | inactive | inactive | – | – | 100 µM (active) | inactive | – | – | – |
| C/C=C(\C)C(=O)OCCc1ccccc1 | inactive | inactive | inactive | inactive | inactive | inactive | inactive | inactive | inactive | – | – | inactive | – | – | – |
| CN(C)C(=S)SC(=S)N(C)C | inactive | inactive | inactive | inactive | inactive | inactive | inactive | inactive | – | – | – | inactive | – | – | – |
| CC1CC(O)CC(C)(C)C1 (stereo unspecified) | inactive | inactive | inactive | inactive | inactive | inactive | inactive | – | inactive | – | – | inactive | – | – | – |
| C=CC(C)C#N (stereo unspecified) | inactive | inactive | inactive | inactive | inactive | inactive | inactive | inactive | inactive | – | – | inactive | – | – | – |
